Each structure is given as a SMILES string. Active and inactive are the calls of the source.

In one assay the target is Albumin (Bos taurus) (UniProt P02769). Nature of the assay: compounds binding labelled BSA control protein – biochemical, small-molecule microarray, Alexa647 label, 635/667 nm fluorescence, artefact control for SMM control protein annotation, profiling panel (AID 1118).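 Further: score merges 667 nm emission intensity and signal-to-noise per printed compound spot.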 As to conditions: BSA-A647 binding, fluorescence 635 nm, higher = more signal.
Albumin (Bos taurus), sequence (P02769 whole entry, looked up): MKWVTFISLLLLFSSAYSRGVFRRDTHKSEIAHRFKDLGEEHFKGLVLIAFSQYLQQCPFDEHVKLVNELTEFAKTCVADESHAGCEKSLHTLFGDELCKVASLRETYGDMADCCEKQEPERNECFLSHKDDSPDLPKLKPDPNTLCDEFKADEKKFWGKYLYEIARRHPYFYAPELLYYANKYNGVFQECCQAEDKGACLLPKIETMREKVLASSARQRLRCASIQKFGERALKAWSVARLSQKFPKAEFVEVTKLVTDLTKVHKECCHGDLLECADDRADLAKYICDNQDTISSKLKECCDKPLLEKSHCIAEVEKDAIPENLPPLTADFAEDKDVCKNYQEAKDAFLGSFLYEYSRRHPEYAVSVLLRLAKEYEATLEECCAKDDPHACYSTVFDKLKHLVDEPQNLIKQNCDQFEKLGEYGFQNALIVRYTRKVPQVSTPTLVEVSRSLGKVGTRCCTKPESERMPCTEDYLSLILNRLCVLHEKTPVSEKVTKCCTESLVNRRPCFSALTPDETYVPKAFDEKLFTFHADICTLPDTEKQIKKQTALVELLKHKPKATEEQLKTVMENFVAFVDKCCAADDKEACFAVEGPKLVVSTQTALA
The nature of assay [1]: probe aXIP binding to arrayed compounds – biochemical, NeuroSMM set, 635/667 nm fluorescence, primary screen (AID 1119).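 Further: probe is the protein aXip251-270 applied at 1 µg/mL to compound-printed slides; binding of probe to printed compounds measured as 667 nm fluorescence plus signal to noise.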 As to conditions: small-molecule microarray, higher = more signal, called active from +8 up or from −8 down.
Assay [2] in a line: probe aNOTCH3 binding on compound microarray – biochemical, small-molecule microarray, 635/667 nm fluorescence, primary screen (AID 1120).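 Further: probe is a biotin-tagged antibody raised against NOTCH3 rather than NOTCH3 protein; score merges spot fluorescence near 667 nm with spot signal to noise.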 Particulars: higher = more signal.
Assay [3] can be described thus: probe aNOTCH2 binding on compound microarray – biochemical, small-molecule microarray, 635/667 nm fluorescence, primary screen (AID 1121).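 Further: score merges feature fluorescence read at 667 nm with its signal to noise.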 As to conditions: higher = more signal.
In assay [4] the target is Carbonic anhydrase 2 (Homo sapiens) (UniProt P00918). In words: compounds binding carbonic anhydrase 2 – biochemical, small-molecule microarray, Alexa647-labelled CAII, profiling panel (AID 1122). Particulars: CAII-A647 binding fluorescence, higher = more signal.
Assay [5] can be described thus: COS7 lysate on small-molecule microarray, probe aHis, 635 nm (AID 1123).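 Further: z-score combines 667nm fluorescence intensity with signal-to-noise per printed compound spot.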 As to conditions: COS7 cell lysate, fluorescence, higher = more signal.
Assay [6] in a line: probe aLAP1 signal on lysate-treated microarray – cell lysate, small-molecule microarray, COS7 lysate, primary screen (AID 1124).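 Further: lysate comes from COS7 cells expressing LAP1 and is applied at 0.3 µg/mL; score merges spot fluorescence near 667 nm with signal-to-noise over triplicate slides.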 Particulars: probe aLAP1, fluorescence, higher = more signal.
In a further assay the test system is Sam68 (KHDRBS1). In words: compounds binding KHDRBS1 protein – biochemical, small-molecule microarray, 635 nm fluorescence, primary screen (AID 1125).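 Further: score merges 667 nm channel intensity with signal to noise over triplicate slides.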 Particulars: higher = more signal.
For assay [7], the system named is Chordin-like protein 2 (CHRDL2). In words: compounds binding chordin-like 2 – biochemical, small-molecule microarray, 635 nm fluorescence, primary screen (AID 1126).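 Further: printed compound slides probed with Chrdl2 protein at 4 µg/mL for 1 h at 4 C; score merges 667 nm emission intensity with signal to noise over three replicate slides.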 Particulars: fluorescence 635 nm, higher = more signal.
In assay [8] the target is Concanavalin-A (Canavalia ensiformis) (UniProt P02866). Nature of the assay: compounds binding concanavalin A lectin – biochemical, small-molecule microarray, Alexa647 label, 635 nm, artefact control for SMM control protein annotation, primary screen (AID 1127).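 Further: z combines 667 nm emission intensity with signal-to-noise across three replicate slides.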 Particulars: ConA-A647 binding fluorescence, higher = more signal.
Concanavalin-A (Canavalia ensiformis), sequence (P02866 whole entry, looked up): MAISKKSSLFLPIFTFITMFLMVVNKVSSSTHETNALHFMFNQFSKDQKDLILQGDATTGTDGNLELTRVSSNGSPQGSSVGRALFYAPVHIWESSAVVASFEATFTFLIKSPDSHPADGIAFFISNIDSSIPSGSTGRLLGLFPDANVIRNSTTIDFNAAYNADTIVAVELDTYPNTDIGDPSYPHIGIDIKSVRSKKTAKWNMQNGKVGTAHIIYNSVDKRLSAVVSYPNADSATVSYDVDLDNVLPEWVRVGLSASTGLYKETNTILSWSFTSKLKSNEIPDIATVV
Assay [9] in a line: compounds binding Alexa647 anti-His antibody – biochemical, small-molecule microarray, 635 nm fluorescence, artefact control for SMM control protein annotation, primary screen (AID 1128).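 Further: score merges feature fluorescence with signal-to-noise for each printed compound spot.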 Particulars: higher = more signal.
The subject of assay [10] is Human papillomavirus type 1a E7 protein (residues 1-88). In words: HPV1a E7 small-molecule binders, primary screen, biochemical, small-molecule microarray, residues 1-88, 635 nm (AID 1129). As to conditions: small-molecule microarray binding, fluorescence 635 nm; higher = more signal.
Assay [11] has as its target Focal adhesion kinase 1 (Homo sapiens) (UniProt Q05397). Nature of the assay: PTK2 protein binding on printed compound slides – biochemical, small-molecule microarray, 635/667 nm fluorescence, BSA, DTT, primary screen (AID 1130).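 Further: composite of spot emission at 667 nm and signal to noise over triplicate slides.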 As to conditions: 635 nm fluorescence, higher = more signal.
Assay [12] relates to Fibrinogen (Alexa647-labelled). Nature of the assay: Alexa647-fibrinogen binding to printed small molecules – biochemical, small-molecule microarray, 635/667 nm fluorescence, artefact control for SMM control-protein annotation, profiling panel (AID 1131).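 Further: z-score merges 667 nm fluorescence with per-spot signal-to-noise over triplicate slides.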 Particulars: fibrinogen-A647 binding fluorescence, higher = more signal.
Assay [13] concerns the target Follistatin (Homo sapiens) (UniProt P19883). In words: FST protein binding to printed compounds – biochemical, small-molecule microarray, 635/667 nm fluorescence, primary screen (AID 1132). As to conditions: 635 nm fluorescence, higher = more signal.
The target in assay [14] is Fibroblast growth factor 2 (Homo sapiens) (UniProt P09038). Nature of the assay: basic fibroblast growth factor binding to printed compounds – biochemical, small-molecule microarray, 635/667 nm fluorescence, primary screen (AID 1133). Particulars: FGF2, fluorescence 635/667, higher = more signal.
Fibroblast growth factor 2 (Homo sapiens), sequence (P09038 whole entry, looked up): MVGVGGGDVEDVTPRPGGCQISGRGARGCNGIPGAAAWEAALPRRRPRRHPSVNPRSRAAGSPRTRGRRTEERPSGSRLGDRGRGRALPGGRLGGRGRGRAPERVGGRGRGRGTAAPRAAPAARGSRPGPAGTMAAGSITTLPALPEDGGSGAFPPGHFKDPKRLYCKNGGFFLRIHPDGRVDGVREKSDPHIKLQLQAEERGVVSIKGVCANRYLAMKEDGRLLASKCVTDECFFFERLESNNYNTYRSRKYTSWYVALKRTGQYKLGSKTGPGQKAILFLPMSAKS
Assay [15] is described as follows: JC-1 mitochondrial potential readout, lung cancer cells – cell-based, A549, JC-1 fluorescence, basal, 24 h, 100 nL, profiling panel (AID 1138).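 Further: A549 lung adenocarcinoma cells under basal conditions with no added stimulus; test concentration not given here.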 As to conditions: higher = more signal.
The subject of a further assay is Lefty1. Nature of the assay: Lefty1 protein binding to printed compounds – biochemical, small-molecule microarray, 635/667 nm fluorescence, primary screen (AID 1139). Particulars: fluorescence 635/667, higher = more signal.
For assay [16], the system named is wheat germ agglutinin (Triticum aestivum), Alexa647-labelled. Nature of the assay: Alexa647-WGA lectin binding to printed small molecules – biochemical, small-molecule microarray, 635/667 nm fluorescence, artefact control for SMM control-protein annotation, profiling panel (AID 1140).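 Further: score merges 667 nm feature emission with signal to noise over triplicate slides.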 As to conditions: WGA-A647 binding, 635 nm fluorescence, higher = more signal.
The target in assay [17] is Luciferin 4-monooxygenase (Photinus pyralis) (UniProt P08659). In words: inhibition of purified Photinus pyralis luciferase – biochemical, luminescence, purified enzyme, 2006 set, primary screen (AID 1141).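 Further: cell-free assay with purified firefly luciferase at 100 ng per well in PBS; test concentration not given here.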 Particulars: purified firefly luciferase, SteadyGlo luminescence, 30 min; higher = more signal, called active from +8 up or from −8 down.
Luciferin 4-monooxygenase (Photinus pyralis), sequence (P08659 whole entry, looked up): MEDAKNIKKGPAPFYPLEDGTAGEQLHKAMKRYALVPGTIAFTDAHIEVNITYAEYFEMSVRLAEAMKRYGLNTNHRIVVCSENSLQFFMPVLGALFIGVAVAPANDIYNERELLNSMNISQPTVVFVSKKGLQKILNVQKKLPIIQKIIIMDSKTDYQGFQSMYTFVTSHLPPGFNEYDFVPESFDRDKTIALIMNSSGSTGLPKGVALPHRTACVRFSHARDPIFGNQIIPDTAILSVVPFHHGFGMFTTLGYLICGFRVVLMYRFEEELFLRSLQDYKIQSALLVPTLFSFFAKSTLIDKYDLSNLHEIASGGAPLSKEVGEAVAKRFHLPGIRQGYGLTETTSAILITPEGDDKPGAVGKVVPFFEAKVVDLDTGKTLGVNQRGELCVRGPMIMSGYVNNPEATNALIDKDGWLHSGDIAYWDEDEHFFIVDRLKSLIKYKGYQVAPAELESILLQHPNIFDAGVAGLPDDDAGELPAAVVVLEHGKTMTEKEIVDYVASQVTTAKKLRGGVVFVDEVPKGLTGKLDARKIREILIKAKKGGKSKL

Focal adhesion kinase 1 (Homo sapiens), sequence (Q05397 whole entry, looked up): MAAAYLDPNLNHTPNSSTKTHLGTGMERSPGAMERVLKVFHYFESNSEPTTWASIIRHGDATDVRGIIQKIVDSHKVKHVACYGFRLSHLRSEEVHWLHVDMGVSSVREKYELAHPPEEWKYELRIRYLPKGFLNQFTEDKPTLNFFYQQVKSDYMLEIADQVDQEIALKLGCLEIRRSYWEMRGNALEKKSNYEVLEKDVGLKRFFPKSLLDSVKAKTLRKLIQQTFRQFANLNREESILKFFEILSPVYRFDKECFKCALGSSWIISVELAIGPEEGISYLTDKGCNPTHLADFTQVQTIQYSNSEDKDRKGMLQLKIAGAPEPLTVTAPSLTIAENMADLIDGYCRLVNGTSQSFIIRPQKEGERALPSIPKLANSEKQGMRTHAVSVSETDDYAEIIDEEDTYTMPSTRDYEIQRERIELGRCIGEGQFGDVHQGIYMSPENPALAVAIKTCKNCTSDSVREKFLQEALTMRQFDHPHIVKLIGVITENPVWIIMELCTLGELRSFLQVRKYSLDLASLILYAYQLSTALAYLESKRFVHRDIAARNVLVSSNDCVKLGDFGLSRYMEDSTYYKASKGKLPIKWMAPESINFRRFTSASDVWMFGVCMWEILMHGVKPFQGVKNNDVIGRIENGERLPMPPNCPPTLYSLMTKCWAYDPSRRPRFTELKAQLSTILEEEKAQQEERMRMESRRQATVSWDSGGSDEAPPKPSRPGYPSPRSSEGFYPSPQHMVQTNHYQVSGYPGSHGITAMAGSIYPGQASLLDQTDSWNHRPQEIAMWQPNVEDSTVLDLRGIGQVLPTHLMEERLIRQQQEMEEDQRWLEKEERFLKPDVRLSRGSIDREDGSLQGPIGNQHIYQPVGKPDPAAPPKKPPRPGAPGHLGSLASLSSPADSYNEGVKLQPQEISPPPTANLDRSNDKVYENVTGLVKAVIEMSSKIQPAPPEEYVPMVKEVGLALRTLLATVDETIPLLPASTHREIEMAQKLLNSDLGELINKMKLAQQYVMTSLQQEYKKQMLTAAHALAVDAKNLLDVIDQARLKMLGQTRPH
Follistatin (Homo sapiens), sequence (P19883 whole entry, looked up): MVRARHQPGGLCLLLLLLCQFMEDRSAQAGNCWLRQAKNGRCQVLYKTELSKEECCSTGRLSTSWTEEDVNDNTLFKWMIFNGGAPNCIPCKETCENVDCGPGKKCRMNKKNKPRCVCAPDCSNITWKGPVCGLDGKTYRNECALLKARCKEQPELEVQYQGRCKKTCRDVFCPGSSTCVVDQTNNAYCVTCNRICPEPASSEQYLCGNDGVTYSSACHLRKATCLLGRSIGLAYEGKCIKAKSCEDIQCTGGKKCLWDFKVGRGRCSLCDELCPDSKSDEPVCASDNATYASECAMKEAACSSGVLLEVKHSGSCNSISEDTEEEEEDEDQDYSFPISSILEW

Take `CCCCCN1CC=CC23O[C@@H]4/C=C\CCC(C)OC(=O)C4[C@H]2C(=O)N(CCO)[C@@H]3C1=O` (stereo not given in full): the composite z-score was -1.09 with Albumin (Bos taurus); -0.28 in assay [2]; -0.172 in assay [3]; 0.905 in assay [4]; 0.663 in assay [5]; 0.0877 in assay [6]. In addition, the composite z-score in the assay with Sam68 (KHDRBS1) is -0.106; in [7] it was -1.79; in assay [8], -0.773; in assay [9] it was 1.31; in assay [10], -0.85; in assay [11], -0.081. Also, the composite z-score in assay [12] was -2.44; in [13], -0.869; in assay [14], -1.2; in the assay on Lefty1, -0.853; in assay [16] it was -0.564. Further, the composite Z-score in assay [1] is 0.547 (inactive). Besides, the z-score was 0.33 in assay [15] and -0.967 (inactive) in [17].
In the case of `CC(C)C[C@@H]1NC(=O)[C@@H]2C[C@H](C(=O)NCCCCCNC(=O)CS)[C@H](c3cccc(OCCO)c3)N2C1=O`, the composite z-score is -1.16 in the assay with Albumin (Bos taurus); 0.0469 in assay [2]; -0.0624 in assay [3]; 0.588 in assay [4]; 1.47 in assay [5]; -0.383 in assay [6]. In addition, the composite z-score in the assay with Sam68 (KHDRBS1) is 1.31; in [7], 0.767; in [8], 1.18; in assay [9], 2.82; in assay [10], 1.18; in assay [11], 1.35. Besides, the composite z-score was 0.837 in assay [12]; 1.38 in assay [13]; 1.3 in assay [14]; 1.13 in the assay on Lefty1; 1.23 in assay [16]. Besides, the composite Z-score in assay [1] is 0.262 (inactive). Also, the z-score in [15] is -0.018; in assay [17], -2.15 (inactive).
Consider `NC(=O)NCC#Cc1ccc2c(c1)[C@]1(C(=O)N2)[C@H](c2ccc(OCCO)cc2)N2[C@H](c3ccccc3)[C@H](c3ccccc3)OC(=O)[C@H]2[C@@H]1C(=O)Nc1nc2ccccc2s1`, for which the composite z-score was -0.0355 in the assay with Albumin (Bos taurus); -0.132 in assay [2]; -0.0629 in assay [3]; 0.0165 in assay [4]; 0.966 in assay [5]; 0.436 in [6]. In addition, the composite z-score was -0.112 in the assay on Sam68 (KHDRBS1); 0.175 in assay [7]; 0.0806 in [8]; -0.609 in [9]; 0.123 in [10]; 0.0616 in assay [11]. Also, the composite z-score in assay [12] was 0.0886; in [13], 0.923; in assay [14], -0.292; in the assay with Lefty1 it was -0.609; in [16] it was 0.244. Also, in [1], the composite Z-score is -0.883 (inactive). Besides, the z-score in assay [15] is -2.17; in [17], -2.15 (inactive).
As for `COC(=O)C1=CC(c2ccc(CO)cc2)=CC(c2cccs2)N(C)C=C1C(=O)OC` (stereo not given), the composite z-score with Albumin (Bos taurus) was 0.208; in [2] it was -0.0023; in [3], -0.14; in assay [4] it was 0.589; in assay [5], 2; in assay [6], 0.387. The composite z-score is 0.494 with Sam68 (KHDRBS1); -1.14 in [7]; 0.494 in assay [8]; 1.48 in assay [9]; -0.351 in assay [10]; 1.18 in assay [11]. Also, the composite z-score in [12] was -0.141; in assay [13], 0.23; in assay [14], -0.485; in the assay with Lefty1, -0.116; in assay [16] it was 0.84. Further, the composite Z-score in assay [1] is 0.875 (inactive). For the same compound, the z-score in assay [15] is 1.08; in assay [17], -0.822 (inactive).
For `CCN(CC)c1ccc(N2CC=CC34O[C@@H]5C=CCOC(=O)[C@@H]5[C@H]3C(=O)N(C(CO)C(C)C)[C@@H]4C2=O)cc1` (stereo not given in full), the composite z-score with Albumin (Bos taurus) is -0.819; in assay [2], -0.405; in assay [3] it was -0.104; in assay [4] it was -0.604; in assay [5], -0.408; in assay [6] it was 0.23. For the same compound, the composite z-score with Sam68 (KHDRBS1) is -0.635; in assay [7], -0.42; in [8] it was -0.374; in assay [9], -1.59; in assay [10], -1.27; in [11] it was -0.596. Further, the composite z-score was -0.236 in assay [12]; -0.529 in [13]; -0.208 in assay [14]; -0.771 in the assay with Lefty1; -1.13 in assay [16]. Besides, the composite Z-score in [1] is 0.316 (inactive). For the same compound, the results for the z-score in assay [15] and in assay [17] were 1.39 and -0.638 (inactive), respectively.
With `CC(C)(C)OC(=O)CC[C@@]1(C(=O)N2CCOCC2)N=C(c2ccc(OCCCO)cc2)O[C@@H]1c1ccccc1`, the composite z-score was 1.01 with Albumin (Bos taurus); 0.0927 in [2]; -0.0017 in assay [3]; 0.904 in assay [4]; 3.76 in assay [5]; 0.599 in assay [6]. In addition, the composite z-score is 1.31 in the assay on Sam68 (KHDRBS1); -1.26 in assay [7]; 0.962 in [8]; 3.83 in assay [9]; 1.25 in assay [10]; 0.217 in [11]. Besides, the composite z-score in assay [12] was 0.938; in assay [13] it was 1.33; in assay [14] it was 0.324; in the assay with Lefty1 it was -0.508; in assay [16] it was 1.54. Also, the composite Z-score in assay [1] was -0.0503 (inactive). In addition, the z-score in assay [15] was 2.16; in assay [17], -1.99 (inactive).

The values above are taken from PubChem BioAssay.
